ChEMBL document CHEMBL3433997, “St. Jude Leishmania screening dataset” (2016)

Tests used:
Assay type in all cases: functional
[1] = biological target: Solute carrier family 2, facilitated glucose transporter member 1 (Homo sapiens) (UniProt P11166); experiment: ST_JUDE_LEISH: Cytotoxicity at 2uM final concentration against transgenic Leishmania Mexicana promastigotes LmGLUT1 that are glucose transport deficient and complemented with the human glucose transporter GLUT1. Activity is measured by DNA content using SYBR green in vitro
Sequence of Solute carrier family 2, facilitated glucose transporter member 1 (Homo sapiens) (P11166 whole entry): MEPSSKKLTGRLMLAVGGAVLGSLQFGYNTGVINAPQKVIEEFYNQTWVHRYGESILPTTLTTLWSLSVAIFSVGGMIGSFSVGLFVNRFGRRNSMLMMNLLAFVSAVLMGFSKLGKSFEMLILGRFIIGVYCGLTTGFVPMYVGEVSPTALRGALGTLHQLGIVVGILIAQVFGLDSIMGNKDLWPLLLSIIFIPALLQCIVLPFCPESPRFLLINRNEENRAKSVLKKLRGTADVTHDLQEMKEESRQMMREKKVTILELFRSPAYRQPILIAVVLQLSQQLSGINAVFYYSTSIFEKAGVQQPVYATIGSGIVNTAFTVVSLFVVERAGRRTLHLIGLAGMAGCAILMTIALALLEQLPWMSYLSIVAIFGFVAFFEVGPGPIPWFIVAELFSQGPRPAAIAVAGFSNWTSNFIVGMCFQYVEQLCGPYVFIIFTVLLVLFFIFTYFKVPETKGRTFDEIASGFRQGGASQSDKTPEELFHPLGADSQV

[2] = biological target: Hexose transporter 1 (Plasmodium falciparum) (UniProt O97467); experiment: ST_JUDE_LEISH: Cytotoxicity at 2uM final concentration against transgenic Leishmania Mexicana promastigotes LmPfHT that are glucose transport deficient and complemented with the Plasmodium falciparum hexose transporter. Activity is measured by DNA content using SYBR green in vitro
[3] = biological target: Glucose transporter (Leishmania mexicana) (UniProt O61059); experiment: ST_JUDE_LEISH: Cytotoxicity at 2uM final concentration against transgenic Leishmania Mexicana promastigotes LmGT2 that are glucose transport deficient and complemented with the L. Mexicana glucose transporter 2. Activity is measured by DNA content using SYBR green in vitro

SMILES | inhibition [1] [%] | inhibition [2] [%] | inhibition [3] [%]
O=C(Nc1ccc(Cl)cc1)c1cc(Cl)cc2nc(C(F)(F)F)[nH]c12 | 9.28 | 15 | 9.44
CN(c1ccc2c(c1)nc(NCc1ccc(F)cc1)n2C)c1ccnc(Nc2ccc(CS(C)(=O)=O)cc2)n1 | -0.61 | -0.52 | -1.02
Cc1cccc(-c2ccc(NC(=O)Nc3ccc4nccc(N5CCN(C)CC5)c4c3)cc2C)n1 | 8.09 | 5.32 | 3.13
NC1CCCN(Cc2ccc(-c3cccc(-c4nc5cc(F)ccc5[nH]4)c3)cc2)C1 (stereo unspecified) | -0.79 | 0.23 | -1.33
C[C@H]1CN(Cc2cccc(-c3cc(CNC(=O)c4cccc(CC5CCN(C)CC5)c4)ccc3F)c2)CCN1C | 0.87 | 0.27 | -3.42
CN(Cc1ccccc1)C(=O)c1nn(CCCN2CCC(N3CCCC3)CC2)cc1-c1ccc(Cl)c(Cl)c1 | 27.6 | 13.7 | 1.65
COC(=O)c1ccc2nc(-c3ccc(C(=O)NC4CCN(Cc5ccccc5)CC4)s3)[nH]c2c1 | 6.63 | 10.5 | 8.06
Oc1ccc(CCNc2nc(NCc3ccccc3-c3ccc(F)cc3)nc(N3CCNCC3)n2)cc1 | -6.17 | 3.48 | 6.39
Cc1ccc2nc(N(CCCn3ccnc3)C(=O)C=Cc3cccs3)sc2c1 | 0.75 | 1.84 | -2.73
Cc1ccnc2nc(C(=O)Nc3cc(Cl)ccc3N3CCOCC3)nn12 | 5.13 | 5.74 | 5.36
CCc1ccc(NC(=O)c2cccc(CN3CCCN(Cc4ccc(OC)cc4)CC3)c2)cc1 | 1.52 | 0.1 | 0.16
Cc1ccc2sc(N3CCN(C(=O)c4ccc([N+](=O)[O-])o4)CC3)nc2c1C | 44.5 | 44.3 | 13.7
COc1ccc(CCC(C)(C)NCC(O)c2cccc(C(F)(F)F)c2)cc1 (stereo unspecified) | 3.28 | 3.58 | 5.12
Cc1cc(OCCN2CCCCC2)ccc1NC(=O)c1cccc2c(=O)n(Cc3ccc(Cl)cc3)cnc12 | 103 | 104 | 105
CC(CCCC(=O)Nc1ccc(CC(C)NCCc2cccc(Cl)c2)cc1)NCCc1cccc(Cl)c1 (stereo unspecified) | 2.68 | 0.02 | 1.32
COc1ccc(CNc2nc(NCc3ccccc3)c3cc(OC)c(OC)cc3n2)cc1OC | 4.35 | 5.92 | 0.89

SMILES | inhibition [1] [%] | inhibition [2] [%] | inhibition [3] [%]
CC(Sc1nc(-c2ccccc2)c(-c2ccccc2)o1)C(=O)NC1CC1 (stereo unspecified) | -2 | 1.75 | 0.3
CC(C)(C)OC(=O)c1c(NC(=O)/C=C/c2ccc(O)c(O)c2)sc2c1CCCC2 | -1.88 | -1.04 | -0.95
O=C(/C=C/c1ccc(Cl)c(Cl)c1)N1CCC(NCc2c[nH]c3ccccc23)CC1 | 1.33 | 1.05 | 1.05
CCN(CC)CCCn1c(N)c(-c2nc3ccccc3[nH]2)c2nc(C#N)c(C#N)nc21 | 7.13 | 6.56 | 4.63
COc1cc2nc(NCCn3nc(C)cc3C)nc(NCCc3ccccc3)c2cc1OC | -0.49 | 5.15 | 1.08
Oc1ccc(-c2nc3c(N4CCN(Cc5ccccc5)CC4)cccc3n2C2CCNCC2)cc1 | 3.29 | 7.64 | 2.62
COc1ccc(C2CC(c3cccs3)=NN2C(=O)CNc2ccccc2F)cc1OC (stereo unspecified) | 2.69 | 1.72 | 2.76
N[C@@H](Cc1ccc(O)cc1)C(=O)NC(c1ccccc1)c1c(O)ccc2ccccc12 (stereo partly specified) | -0.12 | -0.91 | -0.99
CCNc1cc(C(=O)N[C@@H](Cc2ccccc2)[C@H](O)CNC(C)(C)CSCC(C)C)cc(N2CCCC2=O)c1 | 1.84 | 2.11 | -1.53
COc1ccc2ccc(F)c(CC(=O)N3CCOC(CNCc4cccc(-c5ccsc5)n4)C3)c2n1 (stereo unspecified) | 6.96 | 6.66 | 4.23
CCCCCCCC1CC(CC(=O)Nc2ccnc3ccc(OC)cc23)CN1C(=O)OC(C)(C)C (stereo unspecified) | 9.12 | 11.2 | 3.12
COc1ccc2nccc([C@@H](O)CN3CCC(NCc4cc5c(Cl)cc(Cl)cc5[nH]4)CC3)c2c1 | 6.83 | 5.77 | 1.13
CC1CN(c2cc(=O)n(Cc3cccc(NC(=O)Nc4ccc(-c5ccccc5)cc4)c3)cn2)CC(C)N1 (stereo unspecified) | 1.17 | 2.06 | -1.85
C=CCOC(=O)N1CCC(CNCc2ccc(-c3cccc(-c4nc5ccccc5[nH]4)c3)cc2)C1 (stereo unspecified) | 3.24 | 1.73 | 3.33
O=C(Nc1ccc(C(=O)N2CCN(CCN3CCN(c4cccc(C(F)(F)F)c4)CC3)CC2)cc1)c1ccc(OC(F)(F)F)cc1 | -1.35 | 0.14 | -2.39
C=C(C)C1CC=C(CN2CCCC(n3ccc4cc(NC(=O)c5ccco5)ccc43)CC2)CC1 (stereo unspecified) | -1.77 | 3.75 | -2.38
